Source: PubChem BioAssay AID1259415 (National Center for Advancing Translational Sciences (NCATS), 2018)
The whole screen tested about 410,000 compounds, of which about 18,000 (4.4%) were called active. About 7% were inconclusive and are not listed. Many of the other results were omitted from the sample, so actives are more common in it than they were. Values without a mark were called inactive. Rule as the data show it: active = activity change below about -60%; inconclusive = no clear call, values can overlap the other calls; inactive = above about -39%.

assay: qHTS Assay for inhibitors of the human cytomegalovirus (HCMV); conditions: HFF cells, HCMV-luciferase reporter, 72 h; at 57.5 µM; hits give low values
How it was run: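 Steps: HFFs plated, 16 h 37C; compounds added; HCMV-luciferase added to MOI 1 PFU/cell; 72 h 37C; OneGlo reagent, 5 min room temperature; luminescence read, normalized to controls.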
% is scaled to controls: 0 for no effect and ±100 for the full control effect.

Compound | activity change, negative = inhibition
CC(=O)c1ccc(NC(=O)CCc2nc(-c3ccc(C)cc3)no2)cc1 | 2.06%
CCOC(=O)C1=C(CC)Nc2ccccc2N=C1N | 40.2%
CC(=O)CC[C@@H](C)O[C@@H]1OC(C)[C@H](O)CC1O (stereo not given in full) | -66.6% (active)
CCN1C(=O)C(C(=O)NC(C)c2ccccc2)C2CC1(C)Oc1ccccc12 (stereo not given) | -37%
CCOc1cc(/C=C(/C#N)c2ccc(Cl)cc2)cc(Cl)c1OCC(=O)O | -79.4% (active)
COc1ccccc1CNC(=O)CCCCn1c(=O)c2ccccc2n(CC(=O)Nc2cc(Cl)ccc2C)c1=O | -9.62%
CCCn1ccc2c(OCC(=O)NCc3ccc(F)cc3)cccc2c1=O | 13.2%
COc1ccc(Nc2cc(C(=O)NCCCN(C)c3ccccc3)c3ccccc3n2)c(OC)c1 | -2.95%
CCOC(=O)C(C)n1cnc2scc(-c3ccc(C)c(C)c3)c2c1=O (stereo not given) | -39.3%
CCOC(=O)C1CCN(c2nc3c(S(=O)(=O)c4ccc(CC)cc4)nnn3c3ccc(Cl)cc23)CC1 | 10.1%
COc1ccc(CCNS(=O)(=O)c2cccc([N+](=O)[O-])c2)cc1 | -2.78%
COc1ccccc1CNC(=O)CS(=O)(=O)c1cccc2nsnc12 | 22.9%
Cc1nc(N2CCOCC2)sc1C(=O)NN | 0%
CCN1C(=O)c2ccccc2S(=O)c2ccc(C(=O)NCc3ccc(F)cc3)cc21 (stereo not given) | 6.08%
O=C(CN1CCN(c2ccc(Cl)cc2)CC1)c1ccccc1 | -68.8% (active)
O=C(NCc1ccco1)c1cccc(-c2ccc3nncn3c2)c1 | 15.7%
C=CCC[C@@H](CCCCC)OC(=O)/C=C/[C@@H](O)[C@H](O)C[C@H](O)CC=C | -0.272%
C/C(=N\OCC(=O)Nc1ccc(Br)cc1)c1cccs1 | -6.56%
O=C(c1ccco1)N1CCN(C(=O)C2CCCN(S(=O)(=O)c3cccc4nsnc34)C2)CC1 (stereo not given) | -12.2%
CC(C)OC(=O)CN1CCN(c2ccc(Cl)cc2)CC1 | -25.8%
CCOC(=O)C1CN(S(=O)(=O)c2ccc(F)cc2)C1 | 41%
CCOC(=O)c1c(CN(C)C)n(-c2ccccc2)c2cc(Br)c(O)cc12 | -35%
Cc1c(NC(=O)CN2C(=O)C(=O)N(Cc3ccccc3)C2=O)c(=O)n(-c2ccccc2)n1C | -22.2%

Compound | activity change, negative = inhibition
CCN(CC)c1ccc(C(=O)NNC(=O)CCc2nc3ccccc3c(=O)[nH]2)cc1 | -64.9% (active)
Cc1cc(C)n2nc(C(=O)Oc3ccc4c(c3)OCO4)nc2n1 | 12.7%
COc1cc(OC)c(NC(=O)c2nc(-c3ccncc3)no2)cc1Cl | -9.36%
CC(C)(C)OC(=O)C[C@H]1C/C=C\C[C@@H](CC(=O)N[C@H](CO)Cc2ccccc2)C(=O)NC[C@@H](c2ccccc2)OC1=O | -8.79%
Cc1ccccc1C(=O)Nc1sc2c(c1C(=O)N1CCC(C)CC1)CCCC2 | -11.9%
COc1cccc(N2CCN(S(=O)(=O)c3cc(Br)cc4c3N(C(=O)C3CC3)CC4)CC2)c1 | 7.82%
O=C(Nc1ccc(F)cc1F)c1cnn(-c2ccc(F)cc2)c1-n1cccc1 | -4.17%
CCC1(C)Cc2c(sc3[nH]c(=S)n(Cc4ccccc4)c(=O)c23)CO1 (stereo not given) | -69.4% (active)
COc1cccc(NC(=O)N2CCCC2C(=O)NC2CCCCC2)c1 (stereo not given) | -32.8%
COc1cccc(CNC(=O)Cc2csc3nc(-c4ccccc4)cn23)c1 | -6.98%
Cc1cc(C)cc(NC(=O)Cc2csc(C)n2)c1 | 53.8%
COc1cccc(CNCc2c(C(=O)O)n(Cc3ccc(C)cc3)c3cc(C)ccc23)c1OC | 3.78%
COc1cc2[nH]c(=S)n(Cc3ccc(F)cc3)c(=O)c2cc1OC | -63.8% (active)
CN(C(=O)CCN1C(=O)/C(=C/c2ccccc2F)SC1=S)C1CCS(=O)(=O)C1 (stereo not given) | -63.4% (active)
CCCOc1ccc(C(=O)C(CCC(CNCC)C(=O)c2ccc(OCCC)cc2)CNCC)cc1 (stereo not given) | -96.5% (active)
COc1ccc(OC)c(NC(=O)CSC2=Nc3ccccc3C3=NC(CC(=O)NCCc4ccccc4)C(=O)N23)c1 (stereo not given) | 3.26%
O=C(Nc1ccc(OC(F)(F)F)cc1)C1CCCN(S(=O)(=O)c2ccc(Br)s2)C1 (stereo not given) | 6.14%
Cc1cc(=O)oc2cc(OC(C)C(=O)Nc3ccc(N4CCOCC4)cc3)ccc12 (stereo not given) | 5.98%
CN1CCN(c2oc(-c3ccc(COc4ccc(Cl)cc4)o3)nc2C#N)CC1 | -31.4%
O=C(NCc1ccccc1)C1CCN(S(=O)(=O)c2ccc3[nH]c(=O)ccc3c2)CC1 | 23%
O=[N+]([O-])c1ccc(N2CCN(c3ccc(F)cc3)CC2)cn1 | -16.4%
Cc1ccc(NC(=O)N2c3ccccc3SC2c2ccco2)c(C)c1 (stereo not given) | -32.4%
Cc1ccc(Cl)cc1N1CCN(C(=O)C2CCC(CNS(=O)(=O)c3cccs3)CC2)CC1 (stereo not given) | -25.7%

Compound | activity change, negative = inhibition
Cc1ccc(NC(=O)COC(=O)CNC(=O)c2ccc(Cl)cc2Cl)cc1S(=O)(=O)N1CCOCC1 | -100% (active)
CC(C)=CCCC(C)CN1CCC(n2nccc2NC(=O)c2ccccc2)CC1 (stereo not given) | -18.5%
COc1ccc(/C=N/OCc2ccccc2C#N)c(OC)c1 | 50.3%
Cc1ccccc1-c1nc2cc(NC(=O)c3cccc(OCCC(C)C)c3)ccc2o1 | -15.9%
O=c1cc(COc2cccc(C(F)(F)F)c2)nc2sc3c(n12)CCCC3 | -0.855%
COc1cc(C(=O)NCc2ccncc2)cc(Br)c1OCc1ccccc1 | -62.2% (active)
O=C(Nc1cccc(S(=O)(=O)N2CCCC2)c1)c1cncc(Br)c1 | -5.81%
Cc1ccc(NC(=O)c2ccc(CSc3ncnc4nc[nH]c34)cc2)c(C)c1 | -37%
c1cncc(CNC2=NCCC2)c1 | 46.1%
COc1cccc(CNc2nc(NCc3ccccc3OC)nc3ccsc23)c1 | -90.2% (active)
Cc1cc(C)c2cc(C#N)c(N3CCNCC3)nc2c1 | -15.9%
C=CCSc1nnc2c(n1)-c1cccc3cccc-2c13 | 41.1%
O=C(CCSc1ccccc1)N1CCN(c2ccccc2F)CC1 | 72.3%
CC(=O)OC1=C(C(C)=O)N(Cc2ccccc2)S(=O)(=O)c2ccccc21 | 3.57%
CCCCCn1c(=O)[nH]c2cc(C(=O)NCCN(C)CCCC)ccc2c1=O | -33.3%
O=S(=O)(Nc1ccc2nc(-c3cccc(Cl)c3)oc2c1)c1ccccc1 | -36.4%
Fc1ccccc1-c1noc2nc(OCc3ccc(OC(F)F)cc3)ccc12 | 7.83%
CCOc1ccccc1N(CC)C(=O)c1cc2ccc3cccnc3c2[nH]1 | 36.8%
CSc1ccccc1-c1nnc(NC(=O)c2ccc3c(c2)OCCO3)o1 | 21.3%
O=C(CNCc1ccc(Cl)cc1)Nc1cccc(C(=O)O)c1 | -4.42%
COc1cccc(CNC(=O)CCc2nc(-c3ccc(C)cc3)no2)c1 | 9.74%
COC(=O)c1cc(NC(=O)c2sc3ccccc3c2Cl)cc(C(=O)OC)c1 | 5.87%
NS(=O)(=O)c1ccc(CCNc2nc(C(F)(F)F)nc3ccccc23)cc1 | -68.6% (active)

Compound | activity change, negative = inhibition
Cc1ccc(CCNC(=O)c2nnc(Cc3cccc(F)c3)o2)cc1 | -16.3%
C=CCN1C=C(C(=O)c2ccccc2)C(=O)CC1 | -25.3%
COC(=O)c1cc(S(=O)(=O)N2CCN(c3cc(Cl)ccc3C)CC2)c[nH]1 | -37%
O=C(NCC1CCCO1)c1ccc(S(=O)(=O)Nc2ccc(F)cc2)cc1 (stereo not given) | -30.8%
CC(C)(Oc1ccc(C2CC2(Cl)Cl)cc1)C(=O)O (stereo not given) | -0.36%
CC1CCCC(C)N1C(=O)CN1CCN(c2nc(-c3ccc(F)cc3)cs2)CC1 (stereo not given) | -63.2% (active)
COc1ccccc1CNC(=O)NCc1noc2ccc(C)cc12 | -4.73%
O=C1COCc2ccc(-c3cc4ccccc4o3)cc2N1CC1CC1 | -2.65%
O=C(CNC(=O)c1ccco1)OCC(=O)c1ccccc1 | 49.6%
O=C(NN=CC=Cc1ccccc1)C(O)C(O)C(=O)NN=CC=Cc1ccccc1 (stereo not given) | -99% (active)
CCCC(=O)Nc1ccc2oc(-c3ccc(O)c(Br)c3)nc2c1 | 94.7%
CC(C)c1nc(CNC(=O)CC2C(=O)NCCN2Cc2cccc(F)c2F)cs1 (stereo not given) | 12.4%
C=Cc1ccc(Cn2c(C(=O)O)c(CNC3CCCC3)c3ccc(C)cc32)cc1 | -2.87%
COc1cc(NC(=O)c2cc([N+](=O)[O-])ccc2Br)ccc1NC(=O)c1ccco1 | -60.9% (active)
Cc1[nH]c(C)c(S(=O)(=O)N2CCN(c3cccc(C(F)(F)F)c3)CC2)c1C(=O)N1CCCC1 | -9.51%
C=CCN(CC=C)S(=O)(=O)c1ccc(C(=O)Nc2nc3c(s2)CCc2ccccc2-3)cc1 | -86.4% (active)
Cc1nc(-c2ccccc2C(C)C)nc(NCc2ccc(-c3cccnc3)cc2)c1C | 28%
Cc1ccc2nc(N3CCN(c4cccc(Cl)c4)CC3)c3nnnn3c2c1 | -71.6% (active)
CCOC(=O)c1cc2c(=O)n3ccccc3nc2n(CCCOC)c1=NC(=O)C(C)Oc1ccccc1 (stereo not given) | -1.73%
Cc1oc2c(c1C(=O)Nc1ccc(F)c(F)c1)C1=NCCN1C=N2 | -2.2%
Cc1c(C#N)c(NC(=O)c2ccccc2)n(Cc2ccccc2)c1C | -33.4%
